CCHF vOTU inh: CCHFV vOTU protease inhibition | Pep-AMC fluorescence | inhibition, % at 11.5 µM | 370,000 tested, 0.55% active; in the data active = inhibition above about 30%
Anthrax LF prot: anthrax lethal factor protease inhibition. AID 588501. 360,000 tested, 0.12% active. inhibition, % at 10 µM. multiplex microsphere protease cleavage assay, LF. P15917
BoNT-A LC inh2: BoNT A light chain protease inhibition; multiplex microsphere protease substrate cleavage, flow cytometry; inhibition, % at 10 µM; 360,000 tested, 0.17% active
3CLpro inhibitor: SARS-CoV 3CLpro protease inhibition; P0C6X7; recombinant SARS-CoV 3CLpro, quenched FRET peptide cleavage; inhibition, % at 6 µM; 290,000 tested, 0.14% active; in the data active = inhibition above about 12%
Autofluor counter: flagged as autofluorescent in microsphere protease counterscreen; 360,000 tested, 3.1% active; compound autofluorescence counterscreen, microsphere flow cytometry; stronger effect = higher value; AID 624483; fluorescence intensity (concentration not given with the values); in the data active = fluorescence intensity above about 16000; inconclusive = no clear call, values can overlap the other calls
BoNT-F LC inh: BoNT F light chain protease inhibition | inhibition, % at 10 µM | 360,000 tested, 0.22% active | AID 588497 | Multiplex microsphere protease cleavage assay, flow cytometry; in the data active = inhibition above about 35%, passing the limit was not always enough; inconclusive = no clear call, values can overlap the other calls
Hits are given with their value; – = inactive; ? = inconclusive; · = no result given. An excerpt weighted towards active compounds, which were near 3.9% of everything screened. Cut-off read from the data, not from the text of the source, unless noted: active = inhibition above about 30%; inconclusive = no clear call, values can overlap the other calls; inactive = below that.

SMILES	CCHF vOTU inh	Anthrax LF prot	BoNT-A LC inh2	3CLpro inhibitor	Autofluor counter	BoNT-F LC inh
CCc1nnc2sc(-c3cc(-c4ccccc4)nc4ccccc34)nn12	–	–	–	–	19922	–
Cn1cc(C2(c3c[nH]c4ccccc34)CCN(C(=O)OC(C)(C)C)CC2)c2ccccc21	–	·	·	·	·	·
Cc1ccc(C)c(S(=O)(=O)Nc2cc(SCC(=O)O)c(O)c3ccccc23)c1	·	–	–	–	–	–
CCOC(=O)COc1ccc(C(=O)NC2CCCCC2)cc1	·	–	?	–	20056	–
NS(=O)(=O)c1ccc(NC(=S)Nc2ccc(OCc3ccccc3)cc2)cc1	–	–	–	–	–	–
O=C(Nc1ccc(-c2nc3ccccc3o2)cc1)c1ccc2c(c1)OCO2	–	–	–	–	16511	–
O=S(=O)(O)c1nc2ccccc2n1Cc1ccccc1	–	–	–	–	–	–
CC(NC(=O)c1ccc2c(c1)OCCO2)C(=O)O (centres undefined)	–	–	–	–	–	–
O=S(=O)(c1cccc(-c2nnc(-c3cccnc3)o2)c1)N1CCCCC1	–	–	?	–	19643	–
CCC(C)NC(=O)c1c(N)n(CCCOC)c2nc3ccccc3nc12 (centres undefined)	–	–	–	–	17608	–
CN1CCN(Cc2c(C#N)c3ccccc3n2C)CC1	–	–	?	–	19926	–
COc1ccccc1N(CC(=O)NC(C)(C)C)C(=O)C1CSC(=O)C1 (centres undefined)	–	–	–	–	–	–
COCCCNC(=O)CCc1nc2cccnc2n1Cc1ccccc1	–	–	–	–	23819	–
CC(=O)c1nnn(-c2nc(N3CCCC3)nc(N(c3ccccc3)c3ccccc3)n2)c1C	–	–	–	–	23099	–
O=C(O)c1cccc(S(=O)(=O)NCC(=O)N2CCN(c3ccccn3)CC2)c1	–	·	·	·	·	·
N#CCC(=O)N/N=C/c1cn(Cc2ccccc2C#N)c2ccccc12	–	·	·	–	·	·
COc1ccc(/C=C/C(=O)OC(C)CN2CCCCC2)cc1 (centres undefined)	–	–	–	–	–	?
Cc1ccsc1/C=c1\sc2ncnn2c1=O	–	–	–	–	20527	–
O=C(Nc1nc2c(s1)CCCC2=O)c1cnccn1	–	–	–	–	23908	–
O=[N+]([O-])c1ccc(Cl)c(/C=N/N2CCN(Cc3ccccc3Cl)CC2)c1	–	–	–	–	–	–
CCCS(=O)(=O)Nc1cc(C(F)(F)F)ccc1OCCOC	–	–	–	–	24565	–
Cc1cc(NC(=O)c2cccc(S(=O)(=O)N3CCCCCC3)c2)no1	–	–	–	–	17368	–
COc1cc2nc(C3CCC3)n(NC(=O)c3ccco3)c(=O)c2cc1OC	–	–	–	–	–	–
Fc1ccccc1CSc1nnc(-c2cccnc2)o1	–	–	–	–	–	–
COc1ccc(NC(C)C(=O)Nc2ccc(C(C)(C)C)cc2)cc1Cl (centres undefined)	–	–	–	–	–	–
SMILES	CCHF vOTU inh	Anthrax LF prot	BoNT-A LC inh2	3CLpro inhibitor	Autofluor counter	BoNT-F LC inh
CCc1c(C)nc(N)n2c(SCC(=O)Nc3ccccc3OC)nnc12	–	–	–	–	23325	–
COC(=O)c1cc(-c2ccc(-c3ccccc3)c(F)c2)c(=O)n2c1CCC2	–	·	·	·	·	·
O=C(OC12CCCN(C1)/C(=C/c1cccc(Cl)c1)C2)c1ccc(F)cc1 (centres undefined)	–	·	·	·	·	·
CCOC(=O)N1CCC(NC(=O)C2CCN(C(=O)N3CC(C)Oc4ccccc43)CC2)CC1 (centres undefined)	–	–	–	–	16437	–
Cc1cc2cc(CNC(=O)c3cccc([N+](=O)[O-])c3)ccc2n1C	–	–	–	–	–	–
O=C(COc1ccc(S(=O)(=O)N2CCOCC2)cc1)Nc1ccccc1C(F)(F)F	–	–	–	–	22134	–
C[C@@H]1CCN(C2CC2)S(=O)(=O)c2ccc(N3CCC[C@H]3CO)cc2O1	–	·	·	·	·	·
COc1ccc(C(=O)Nn2c(SCC(=O)NC3CCCCC3)nc3ccccc3c2=O)cc1	–	–	–	–	20612	–
CCc1nnc(NC(=O)CSc2nnc(-c3ccco3)n2CC)s1	–	–	–	–	22759	–
Cc1cc(=O)[nH]c(SCC(=O)Nc2ccccc2C#N)c1C#N	–	–	–	–	21510	–
Cc1cccc(CN(C)CCc2ccccn2)c1	–	–	–	–	16809	–
Cc1ccc(C(=O)CSc2n[nH]c(-c3ccco3)n2)cc1C	–	–	–	–	17185	–
COc1ccc(C2NC(=O)NC(O)(C(F)(F)F)C2C(=O)c2ccccc2)cc1OC (centres undefined)	–	–	–	–	?	–
Cc1ccc(CN2CCCCC(NC(=O)c3cccc([N+](=O)[O-])c3)C2=O)cc1 (centres undefined)	–	·	·	·	·	·
C/C(=N\NC(=O)c1ccccc1[N+](=O)[O-])c1c(O)cc(C)oc1=O	–	–	–	–	–	–
CCOC(=O)[C@@]12CCCC3=C1N(CCC3)C(=O)[C@H]2CC(=O)N1CCN(C(=O)c2ccco2)CC1	–	·	·	·	·	·
CCOc1ccc(C(c2c(O)nc(SC)n(C)c2=O)c2c(O)nc(SC)n(C)c2=O)cc1	–	–	–	–	22263	–
CN(CCO)c1cccc2c1S(=O)(=O)N(Cc1cn(Cc3cccc(C(F)(F)F)c3)nn1)Cc1ccccc1O2	–	·	·	·	·	·
CCCCCc1nnc(N)s1	–	–	–	–	16328	–
COc1ccccc1N(C(=O)NCc1ccccc1)C1=NCC(C)S1 (centres undefined)	–	–	–	–	–	–
CC12CCC(C(=O)NC(c3ccccc3)c3ccccc3)(OC1=O)C2(C)C (centres undefined)	–	–	–	–	22368	–
CCOC(=O)[C@]12CCCC=C1N(Cc1ccc(OC)cc1)C(=O)[C@@H]2CC(=O)N1CCCC1	–	·	·	·	·	·
O=C(NCCc1ccccc1)c1noc2c1CCc1ccccc1-2	–	–	–	–	17456	–
CCOC(=O)c1cc(OC(=O)c2ccccc2OC)n(-c2ccccc2)n1	–	–	?	–	20755	–
COc1ccc(OCCOC(=O)c2cccc(-n3cnnn3)c2)cc1	–	–	–	–	20878	–
SMILES	CCHF vOTU inh	Anthrax LF prot	BoNT-A LC inh2	3CLpro inhibitor	Autofluor counter	BoNT-F LC inh
NC(=O)c1ncn([C@@H]2O[C@H](C(=O)Nc3ccc(C(=O)N4CCCCC4)cc3)[C@@H](O)[C@H]2O)n1	–	·	·	·	·	·
CCN(CC)C(=O)CC[C@@H]1CC[C@]2(CCCN(Cc3cccnc3)C2)O1	–	·	·	·	·	·
CCc1nnc(NC(=O)/C=C/c2ccco2)s1	–	–	–	–	–	44.1
O=C1C(=O)N(c2ccccc2)C(c2ccccc2[N+](=O)[O-])/C1=C(\O)c1ccccc1 (centres undefined)	–	–	–	–	–	–
CCc1ccc([C@@H]2CC=C(C(=O)O)[C@H](c3ccccc3)N2S(=O)(=O)c2ccc(C)cc2)cc1	–	–	–	·	–	–
O=C(CCl)Nc1ccccc1Sc1ccc(Cl)cc1	–	–	–	–	20704	–
CCC(C(=O)O)N1C(=O)/C(=C/C(C)=C/c2ccccc2)SC1=S (centres undefined)	–	–	–	–	–	–
O=C1[C@H]2[C@@H](C(=O)N1c1cc(Cl)cc(Cl)c1)[C@]1(C(=O)Nc3ccccc31)N1CCC[C@@H]21	–	–	–	–	20946	–
CCCC[C@H](C(=O)N(C)c1cccc(OC)c1)[C@@H](O)c1ccc(C(C)=O)cc1	–	·	·	·	·	·

Screening results deposited in PubChem BioAssay by several laboratories.
